High-throughput results as filed in PubChem.
Luciferase inh – blocks purified firefly luciferase enzyme activity; purified P. pyralis luciferase, luminescence, biochemical; 76,000 compounds, 2.5% hits; Potency, µM (series often up to 115 µM), most hits filed as inhibitors; also: nearly all actives have a fitted effect of over 65% in size
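FLuc 10nM, D-luciferin 10uM, ATP 10uM, Mg acetate 10mM, Tris acetate pH 7.5, Tween/BSA; cpd qHTS; enzyme added last; CCD luminescence.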
SNCA expr inhib – reduces expression of the alpha-synuclein gene. HEK-293 SNCA-luciferase knock-in, luminescence, 24 h. Potency, µM (series often up to 57.2 µM), for the others: at the top dose activity change, negative = inhibition, actives largely listed as inhibitors. 140,000 compounds, 0.17% hits;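 also: plate controls were DMSO cells for no effect and cell-free wells for full effect; nearly all actives have a fitted effect of over 45% in size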
HEK293 tox – kills HEK 293 cells; HEK 293 viability, ATP luminescence (CellTiter-Glo), 48-72 h; Potency, µM (series often up to 115 µM), without a hit: top-dose activity change, negative = cytotoxicity, most hits filed as inhibitors; 94,000 compounds, 6.6% hits; also: nearly all actives have a fitted effect of over 60% in size
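250 HEK 293 cells/well; compound by pintool; incubated 48 or 72 hr at 37 degree Celsius; CellTiter-Glo added, 10 min RT, luminescence imaged.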
hNpr1 antagonist – antagonists of human natriuretic peptide receptor Npr1. HEK293 hNpr1 GloSensor cGMP, ANP-stimulated luminescence. Potency, µM (series often up to 46.3 µM), for inactives: top-dose activity change, negative = inhibition, most hits filed as inhibitors. 76,000 compounds, 1.6% hits; calls by dose curve; also: nearly all actives have a fitted effect of over 60% in size
Target sequence (P16066 whole entry, looked up): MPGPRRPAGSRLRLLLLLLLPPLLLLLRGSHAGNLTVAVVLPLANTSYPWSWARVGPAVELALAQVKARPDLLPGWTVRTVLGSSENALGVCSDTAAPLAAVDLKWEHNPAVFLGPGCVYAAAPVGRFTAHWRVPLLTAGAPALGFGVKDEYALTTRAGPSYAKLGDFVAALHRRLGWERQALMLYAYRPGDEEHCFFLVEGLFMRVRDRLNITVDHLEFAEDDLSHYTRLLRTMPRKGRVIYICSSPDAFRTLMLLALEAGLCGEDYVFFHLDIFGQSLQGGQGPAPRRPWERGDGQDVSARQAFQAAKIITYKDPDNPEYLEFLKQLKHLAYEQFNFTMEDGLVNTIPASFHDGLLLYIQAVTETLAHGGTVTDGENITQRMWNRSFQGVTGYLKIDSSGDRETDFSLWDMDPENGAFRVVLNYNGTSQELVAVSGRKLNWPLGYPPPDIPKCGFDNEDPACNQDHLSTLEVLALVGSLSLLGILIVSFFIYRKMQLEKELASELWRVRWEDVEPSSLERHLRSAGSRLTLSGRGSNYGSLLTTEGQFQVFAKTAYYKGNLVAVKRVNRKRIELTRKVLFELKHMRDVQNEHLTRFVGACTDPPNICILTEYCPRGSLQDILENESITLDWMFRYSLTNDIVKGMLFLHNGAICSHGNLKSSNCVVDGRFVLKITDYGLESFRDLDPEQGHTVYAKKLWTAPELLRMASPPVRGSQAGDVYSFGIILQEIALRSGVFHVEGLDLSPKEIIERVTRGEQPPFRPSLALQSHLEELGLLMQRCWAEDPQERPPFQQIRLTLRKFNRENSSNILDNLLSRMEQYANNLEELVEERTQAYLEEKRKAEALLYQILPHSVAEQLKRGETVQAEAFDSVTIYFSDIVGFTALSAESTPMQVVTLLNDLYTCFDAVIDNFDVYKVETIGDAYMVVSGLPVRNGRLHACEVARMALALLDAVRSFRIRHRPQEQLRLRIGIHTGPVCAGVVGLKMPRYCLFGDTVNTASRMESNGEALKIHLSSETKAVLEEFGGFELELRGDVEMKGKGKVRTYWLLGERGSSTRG
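HEK293 cells stably expressing human Npr1 and cGMP GloSensor pGS-40F, loaded 2 h with 2% GloSensor reagent, given compound 30 min at room temperature. Luminescence read before and 20 min after 0.1 nM hNppA.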
SNCA viab count – cell viability loss counter-screen | HEK-293-SNCA-luc viability, GF-AFC fluorescence, 24 h | Potency, µM (series often up to 57.1 µM), for inactives: at the highest dose activity change, negative = cytotoxicity, most hits filed as cytotoxic | 150,000 compounds, 0.12% hits | AID 1671193;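 also: 0% = DMSO-treated cells and -100% = medium-only wells without cells; nearly all actives have a fitted effect of over 30% in size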
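Cytotoxicity counterscreen: after 24 h compound treatment of genome-edited SNCA-luciferase HEK-293 cells, live-cell protease substrate GF-AFC read by fluorescence after 30 min; activity scaled between DMSO (0%) and medium-only (-100%), curves Hill-fitted.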
NIH3T3 tox – cytotoxic compounds in NIH 3T3 cells; Potency, µM (highest dose often 96.7 µM), for the others: at the top dose activity change, negative = cytotoxicity, actives largely listed as inhibitors; NIH 3T3 viability, CellTiter-Glo ATP luminescence, 48-72 h; 94,000 compounds, 4.3% hits; also: nearly all actives have a fitted effect of over 55% in size
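Cytotoxicity was measured by CellTiter-Glo ATP luminescence after 48 or 72 h compound exposure at 37 °C. Mouse NIH 3T3 fibroblasts were seeded at 400 cells/well and dosed by 23 nL pin transfer.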
Starred values were filed as active, the others as inactive; i = inactive; u = inconclusive; x = no result shown; [ ] = dose if it differs, or a comment. Shown are actives, neighbours in structure and some others; about 7.2% of the full set was active somewhere. Unless noted, calls follow the shape of the dose curve; as a rule, active = well fitted curve in the direction sought with a large enough effect; inconclusive = small, poorly fitted or top-dose-only effect, or another doubt; inactive = no such curve, though single readings can be large; an effect the other way counts as inactive or inconclusive. Unless noted, % is scaled to controls: 0 for no effect and ±100 for the full control effect; potency is read from the fitted curve at half-maximal effect.

SMILES | Luciferase inh | SNCA expr inhib | HEK293 tox | hNpr1 antagonist | SNCA viab count | NIH3T3 tox
CC1=C[C@@H](CN2CCN(c3ccccn3)CC2)[C@H](C(C)C)C[C@H]1Cc1nnc(-c2cncn2C)o1 | i | -19% | 32µM* | -2% | -23% | u
COc1cc(NC(=O)Nc2nc3c(s2)C[C@]2(C)CC[C@@H]4[C@H](OC(=O)[C@H]4C)[C@H]2[C@@H]3C)cc(OC)c1 | u | 12% | u | 8% | 3% | u
CN1CC(=O)N(C2CCCC2)Cc2c(NC3CCNCC3)ncnc21 | x | -13% | -10% | x | -4% | -15%
Cc1ccc2nc(NC(=O)C3CC(=O)N(c4n[nH]c5ccccc45)C3)sc2c1 (stereo unspecified) | i | u | 40µM* | -1% | -3% | 32µM*
CC(C)(C)C(=O)N1CCCC(c2nn(-c3ccc(F)cc3)c(=O)[nH]2)C1 (stereo unspecified) | i | 28% | -28% | 1% | -15% | -26%
Cc1cccc(OCC(=O)N2CCCN(c3cc(-c4ccc(Cl)cc4)[nH]n3)CC2)c1 | i | u | u | u | u | 25µM*
CNC(=O)C1CCCN1Cc1ccc(-c2cncnc2)cc1 (stereo unspecified) | x | 3%[87.6 µM] | -13%[172 µM] | x | 6%[87.6 µM] | -9%[138 µM]
COC[C@@H]1CN(C(=O)COc2ccc(F)cc2)C[C@H]1c1ccccn1 | i | 2% | -1% | -1% | 2% | -19%
O=C(COc1ccccc1)N1CCC(n2cc(-c3nc(-c4ccccc4)no3)nn2)CC1 | i | 95% | u | 0% | 3% | 13µM*
CC(C)CCN1CCCC2(C1)C(=NC1CCCC1)NC(=O)N2c1cc(F)cc(F)c1 (stereo unspecified) | x | u | u | x | u | 32µM*
O=C(NC1CC1)c1ccccc1OC1CN(Cc2ccc(C(F)(F)F)cc2)C1 | i | -28% | 89µM* | 3% | -2% | u
O=c1cc(N2CCOCC2)oc2c(Nc3ccccn3)nccc12 | i | -2%[87.6 µM] | -21%[172 µM] | 5%[70.6 µM] | 6%[87.6 µM] | u
CC[C@H]1CN(C(=O)c2ccnc(Cl)c2)CC[C@H]1CC(=O)O | i | u | 2%[172 µM] | 12%[70.6 µM] | 8%[87.6 µM] | -6%[174 µM]
COc1ccccc1Nc1ccnc(N2CCCC(C(=O)NCCc3ccccc3)C2)n1 (stereo unspecified) | x | 8% | u | x | -20%[12.5 µM] | 16µM*
O=C(NC1CCN(c2nccc(Nc3ccccc3Cl)n2)CC1)c1ccccc1 | x | -14% | 40µM* | x | -10% | u
Cc1csc(Nc2ccc3ncn(C)c(=O)c3n2)n1 | i | 69%[87.6 µM] | u | 2%[70.6 µM] | -23%[87.6 µM] | u
COCCCNc1cc(-c2cccc(C(F)(F)F)c2)nc2c(C)noc12 | i | -19%[87.6 µM] | 79µM* | -16%[70.6 µM] | 2%[87.6 µM] | u
C=CCn1cc2c3c(cccc31)[C@H](CC(C)C)N[C@H](C(=O)NCCC)C2 | i | u | 50µM* | 1%[70.6 µM] | -25%[87.6 µM] | 71µM*
O=C(NCCc1ccccc1F)c1ccc2nccn2c1 | x | 28%[87.6 µM] | -4%[172 µM] | x | -7%[87.6 µM] | 2%[138 µM]
COc1cccc(Nc2ncc(-c3cccc(N(C)C)c3)c3c2OCC3)c1 | u | 21%[87.6 µM] | -66%[172 µM] | u | -2%[87.6 µM] | u
c1ccc(N2CCN(C3CCCN(Cc4cn[nH]c4C4CCCCC4)C3)CC2)cc1 (stereo unspecified) | i | -15% | 89µM* | -1% | 0% | -22%
C=CCNC(=O)Cc1ccc(N(Cc2ccc(OC)cc2)C(=O)c2ccco2)cc1 | i | -15% | u | -3% | 2% | -29%
